Compound activity: PubChem, Sanford-Burnham Center for Chemical Genomics
Most compounds without a hit are left out; they make up all but 2.2% or so of the library.
KKLEB cytotox: counter-screen for CF NF-kB inhibitors: cytotoxicity. activity change (cytotoxicity), % at 5 µM. KKLEB CF airway cells viability, ATPlite luminescence, overnight; stronger effect = lower value; cells stimulated with P. aeruginosa culture filtrate. 360,000 compounds, 0.36% hits. AID 602141;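 active = corrected activity change at or below -50% at 5 µM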
hiPSC survival: hiPSC single-cell survival enhancement. ATPlite luminescence; 100% = ROCK inhibitor wells, 0% = DMSO. survival enhancement, % at 20 µM. 360,000 compounds, 0.044% hits; in the data active = survival enhancement above about 18%;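 also: cells exposed to compounds for 16 hours before the ATP read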
PPC-1+TRAIL kill: compounds killing PPC-1 cancer cells with TRAIL present (potentiator screen, no TRAIL-free arm). PPC-1 cells + TRAIL, ATPLite viability luminescence. 220,000 compounds, 0.41% hits. cell killing (% activity), % at 4 µM or 5 µM;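 active = cell killing above 50% in the first pass at 4 µM, then a duplicate retest at 5 µM averaging 50% or more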
HIF-2a inh: inhibitors of HIF-2a; 786-0 RCC cells HIF-2a reporter, luciferase luminescence, overnight; inhibition, % at 18.8 µM; 360,000 compounds, 0.72% hits; AID 624352;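 active = inhibition of the luminescence signal of 40% or more relative to plate controls, in a single-dose primary screen at 18.75 µM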
CF NFkB block: cystic fibrosis NF-kB activation inhibition; KKLEB NF-kB-GFP reporter, PAF-induced, GFP fluorescence overnight; inhibition, % at 5 µM; 360,000 compounds, 0.86% hits; AID 588850;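 active = at least 50% inhibition at 5 µM, scaled per plate between neutral and stimulator controls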;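 also: PAF is a Pseudomonas aeruginosa culture filtrate used as stimulus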
C8 TRAIL sens: caspase-8 TRAIL sensitization. NB7+C8 cells + TRAIL, ATPlite viability luminescence. 360,000 compounds, 1% hits. inhibition (viability loss, TRAIL sensitization), % at 10 µM;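 active = compounds causing at least 50% loss of cell viability in the single-dose screen, relative to plate controls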
Hits are given with their value; i = inactive; nt = not tested or not shown.

SMILES	KKLEB cytotox	hiPSC survival	PPC-1+TRAIL kill	HIF-2a inh	CF NFkB block	C8 TRAIL sens
CC(C)Sc1cc(Cl)nc(NC(=O)Nc2ccccc2)n1	i	i	nt	i	i	90.5
CCOc1cc(/C=N/N=C(/N)c2nonc2N)cc(Br)c1OCc1ccc(Cl)cc1	i	i	i	i	i	57
N#Cc1ccc(Oc2cccc3cccnc23)c([N+](=O)[O-])c1	i	i	nt	i	i	i
Cc1ccc(NC(=O)CN2C(=O)CC(C)S(=O)(=O)c3ccccc32)cc1 (centres undefined)	i	i	nt	i	i	i
COc1ccccc1/C=C/C(=O)NC(=S)Nc1ccccn1	i	i	nt	i	i	i
Cc1ccc(C(=O)N/C(=C\c2ccc(-c3ccccc3[N+](=O)[O-])o2)C(=O)NCCN(C)C)cc1	i	i	nt	i	i	53.5
Cc1ccc(NS(=O)(=O)N2CCCCC2)cc1	i	i	nt	i	i	i
COc1ccc(/C=C2/SC(=O)N(CCC(=O)Nc3ccc(C)cc3)C2=O)cc1OC	nt	nt	i	nt	nt	nt
CCN(CC)c1ccc(S(=O)(=O)N2CCOCC2)cc1NC(=O)CN1CCN(Cc2ccccc2)CC1	i	i	i	i	i	i
COc1ccc(C(=O)N2CCN(C)C(=O)[C@@H]2C)cc1OC1CCN(C(C)C)CC1	i	i	nt	i	i	i
Cc1cc(-n2c(C)cc(C(=O)CSc3nnnn3-c3ccc(Cl)cc3)c2C)no1	-68	i	i	i	51	i
Cc1c(C(=O)N2CCc3ccccc32)oc2ccccc12	i	i	i	i	i	61
O=C(NCCCN1CCCC1=O)C1CCN(S(=O)(=O)c2ccc(Cl)cc2)CC1	i	i	nt	i	i	i
CCCCCCCC(=O)Nc1ccc(C(=O)N/N=C/c2cccc([N+](=O)[O-])c2)cc1	i	i	i	i	i	57
COc1cc(OC)cc(C(=O)Nc2ccc3c(c2)OCCO3)c1	i	i	nt	i	i	51
O=C1ON=C(c2ccccc2)/C1=C/c1ccc(O)c(O)c1	i	i	nt	41	i	i
Cn1ncc2c(NCCc3ccccc3)nc(Cl)nc21	i	i	nt	i	i	i
O=C(Nc1c(Cl)cc2c(c1Cl)Cc1cc([N+](=O)[O-])ccc1-2)C(Cl)Cl	i	i	nt	i	i	86
CC(=O)c1sc(Nc2nc3ccc(F)cc3s2)nc1C	i	i	i	i	i	i
Cc1ccc(Cl)cc1N1CCN(C(=O)c2noc(C)c2[N+](=O)[O-])CC1	i	i	nt	i	i	95
O=[N+]([O-])c1c(Nc2ccc(O)cc2)cc(Cl)c2nonc12	-76	i	nt	95	103	96
COc1cc(-c2nnc3sc(C4CCCCC4)nn23)cc(OC)c1OC	i	i	i	i	i	i
C[C@@H]1O[C@@H](OC[C@@H]2O[C@H](Oc3c(-c4ccc(O)cc4)oc4cc(O)cc(O)c4c3=O)[C@@H](O)[C@H](O)[C@H]2O)[C@H](O)[C@H](O)[C@H]1O	i	i	nt	i	i	i
Cc1cc(N/N=C/c2ccc(O)c(C)c2O)nc(-c2ccccc2O)n1	-102	i	64	i	104	i
O=C(CCl)Nc1ccccc1C(=O)Nc1ccc2c(c1)OCO2	i	i	i	i	i	50
SMILES	KKLEB cytotox	hiPSC survival	PPC-1+TRAIL kill	HIF-2a inh	CF NFkB block	C8 TRAIL sens
CC(=O)Nc1c(I)c(C(=O)N[C@H]2C(O)O[C@H](CO)[C@@H](O)[C@@H]2O)c(I)c(N(C)C(C)=O)c1I (some centres undefined)	i	i	nt	i	i	i
O=S(=O)(Nc1ccc(O)c2ccccc12)c1ccc(F)cc1	i	i	nt	i	84.5	i
COc1ccc(-c2ccc3sc4ccccc4c(=O)c3c2)cn1	i	i	nt	i	i	66
C=CCn1cc(-c2ccccc2)cc(C#N)c1=O	-96	i	i	i	i	i
O=C(Nc1nc2ccccc2n1Cc1ccccc1)c1ccc(COc2ccccc2[N+](=O)[O-])o1	-68	i	i	i	i	i
COc1ccc2c(c1OC)C(=O)OC2Nc1nc(-c2ccc(-c3ccccc3)cc2)cs1 (centres undefined)	i	i	i	i	i	62
Cc1cc(OC(C)C(=O)NCC2CCCO2)cc(C)c1Cl (centres undefined)	i	i	nt	i	i	i
CCC(CO)NCc1ccc(OCC(=O)Nc2cccc(C(F)(F)F)c2)c(OC)c1 (centres undefined)	i	i	52	i	i	i
COc1ccc(/C=C2\SC(=S)N(CCC(=O)NCCc3ccc(O)cc3)C2=O)cc1	i	i	nt	58	i	i
COc1cccc(CNc2ccccn2)c1O	i	i	nt	i	i	i
COC(=O)C(NC(=O)C(C)NC(=O)OCc1ccccc1)C(C)C (centres undefined)	i	i	i	i	i	i
CC(C)[C@@H](CSc1ccccc1)N1CCN(Cc2ccccc2)CCC1=O	i	i	nt	i	i	i
